# Unmarked numbers belong to inactive results. Active and inactive are the calls of the source.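 The calls were made as follows: active = viability at 10 µM of 29.74% or lower, 3 SD below the compound median; inactive = the rest.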
# Assay: viability of HCT116 lacking mutant beta-catenin – cell-based, DP diverse set, validation, pilot screen (AID 1004)
# Conditions: HCT116 (mutant beta-catenin deleted) viability, CellTiter-Glo, 60 h; at 10 µM; hits give low values
row,Compound,viability
1,C[C@@H]1CC2C3CCC4=CC(=O)C=CC4(C)[C@@]3(F)[C@@H](O)CC2(C)[C@@]1(O)C(=O)CO (stereo partly specified),99.5%
2,C[C@H]1c2cccc(O)c2C(O)=C2C(=O)[C@]3(O)C(O)=C(C(N)=O)C(=O)[C@@H](N(C)C)[C@@H]3[C@@H](O)[C@@H]21,107%
3,O=C(O)c1cc([N+](=O)[O-])ccc1NCCCc1ccccc1,99.6%
4,CN(C)c1ccc(/C=C2\C(=O)Nc3ccccc32)cc1,80.2%
5,COc1ccc(CCN(C)CCCN2CCc3cc(OC)c(OC)cc3CC2=O)cc1OC,102%
6,CN=C(NC#N)NCCSCc1nc[nH]c1C,98.3%
7,CN1CCN(C2Cc3ccccc3Sc3ccc(S)cc32)CC1 (stereo unspecified),79.5%
8,CC(=O)N1CCN(c2ccc(OC[C@H]3CO[C@](Cn4ccnc4)(c4ccc(Cl)cc4Cl)O3)cc2)CC1,76.8%
9,Cc1cc(CC(=O)O)n(C)c1C(=O)c1ccc(Cl)cc1,98.7%
10,CC[n+]1c(-c2ccccc2)c2cc(N)ccc2c2ccc(N)cc21,51.3%
11,CC12CC3(O)OC(O1)C1(COC(=O)c4ccccc4)[C@@H]3CC21O[C@@H]1O[C@H](CO)[C@@H](O)[C@H](O)[C@H]1O,93.9%
12,CO/N=C(\C(=O)N[C@@H]1C(=O)N2C(C(=O)O)=C(COC(C)=O)CS[C@H]12)c1csc(N)n1,96.4%
13,CCCCCCCCCCCCCCCC(=O)OCC(O)C1OC(=O)C(O)=C1O (stereo unspecified),100%
14,CCn1cc(C(=O)O)c(=O)c2ccc(C)nc21,94.8%
15,NCCNS(=O)(=O)c1cccc2c(Cl)cccc12,95.7%
16,O=c1c2ccccc2nc2n1CCc1c-2[nH]c2ccccc12,90.5%

row,Compound,viability
1,CCCC[C@@H](C=O)NC(=O)[C@H](CC(C)C)NC(=O)[C@H](CC(C)C)NC(C)=O,8.45% (active)
2,NCC(=O)N[C@@H](CCCN=C(N)N)C(=O)NCC(=O)N[C@@H](CC(=O)O)C(=O)N[C@@H](CC(N)=O)C(=O)N1CC[C@@H](C(=O)O)C1,95.6%
3,CCC[C@@H]1C[C@@H](C(=O)NC(C(C)Cl)[C@H]2O[C@H](SC)[C@H](O)[C@@H](O)[C@H]2O)N(C)C1 (stereo partly specified),95.6%
4,CSc1ccc(/C=C2/C(C)=C(CC(=O)O)c3cc(F)ccc32)cc1,96%
5,Cn1c(=O)c2[nH]cnc2n(C)c1=O,100%
6,C[C@@H]1C(=O)O[C@@H]2CC34C5CC(C(C)(C)C)[C@]36C(O)C(=O)O[C@@H]6O[C@@]4(C(=O)O5)[C@@]12O (stereo partly specified),72.1%
7,O=c1[nH]c(=O)n(C2CCCO2)cc1F (stereo unspecified),94.9%
8,C[C@@H]1CC[C@]2(C(=O)O)CC[C@]3(C)C(=CCC4[C@@]5(C)C[C@@H](O)[C@H](O)[C@@](C)(CO)C5CC[C@]43C)C2[C@H]1C (stereo partly specified),100%
9,COc1ccc2c3c1O[C@H]1C[C@@H](O)C=C[C@@]31CCN(C)C2,94%
10,Cc1ccc2c(c1)C(=O)C1(O)CCN(c3ccccc3)C1=N2 (stereo unspecified),91%
11,COc1ccc2cc3[n+](cc2c1OC)CCc1cc2c(cc1-3)OCO2,99.8%
12,O=C(O)c1ccccc1O,103%
13,CCN(CC)C(=S)SSC(=S)N(CC)CC,76.5%
14,C=C1CC[C@H](O)C/C1=C/C=C1\CCC[C@]2(C)[C@@H]([C@H](C)CCCC(C)C)CC[C@@H]12,104%
15,C[C@@]12C=Cc3occc3C1CC[C@@]13C[C@@H](CCC12)[C@@](O)(CO)C3 (stereo partly specified),94.3%

# — PubChem BioAssay AID1004 (SRMLSC, 2008)
